Test results taken from PubChem BioAssay AID651610 (Broad Institute, 2012).
Among all 360,000 compounds or so, about 3,900 (1.1%) were called active. For the sample, actives were picked, then their nearest neighbours and some compounds at random. Values without a mark were called inactive.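 Rule for the calls: active = mean replicate inhibition score of at least 50 and every replicate individually at or above 50; inconclusive = only one of the two criteria met; inactive = mean below 50 and not all replicates reaching 50.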

Assay: blockers of JRFL envelope-mediated fusion – HeLa-JRFL effector, CEM21 target cells, luciferase, primary screen (AID 651610);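 note: 0% = plate neutral controls and 100% = maraviroc near 300 nM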
Conditions: HeLa-JRFL Env/CEM21 cell fusion, hits give high values; at 16.7 µM unless noted

Compound	inhibition
C[C@@H]1CN([C@H](C)CO)C(=O)c2cccc(N(C)C)c2O[C@H]1CN(C)S(=O)(=O)c1cn(C)cn1	-2.57%
CCCN1C(=O)c2[nH]nc(-c3ccccc3)c2C1c1ccccc1 (configuration not stated)	-22.9% [at 12.3 µM]
C[C@@H]1CN([C@H](C)CO)C(=O)Cc2cc(NC(=O)Nc3ccc(F)cc3)ccc2O[C@@H]1CN(C)C(=O)Nc1ccc2c(c1)OCO2	8.43%
C[C@H](CO)N1C[C@H](C)[C@@H](CN(C)C(=O)Nc2ccc3c(c2)OCO3)OCCCC[C@H](C)Oc2ccc(NC(=O)Nc3ccc4c(c3)OCO4)cc2C1=O	-2.35%
COc1ccccc1NC(=O)CSc1nnc(Cn2nnc(-c3ccccc3)n2)n1-c1ccccc1	-41.2% [at 12.3 µM]
COc1ccc2cc(C3=CC(=O)C[C@H](c4ccc5c(c4)OCO5)C3)ccc2c1	-8.67% [at 12.3 µM]
Cc1noc(C)c1NC(=O)N[C@@H]1C=C[C@H](CC(=O)N2CCCCC2)O[C@H]1CO	7.13%
O=C(c1ccccc1)N1CCN(c2cc(-c3ccccc3)nc3cc(-c4cccc(Cl)c4)nn23)CC1	57.4% [at 12.3 µM] (active)
C[C@@H]1CN([C@H](C)CO)C(=O)c2cc(NS(=O)(=O)c3cn(C)cn3)ccc2O[C@@H](C)CCCCO[C@H]1CN(C)C	1.08%
CC(C)(C)N1C(=O)[C@H]2[C@@H](c3ccc(Br)cc3)N3C(=O)N(c4cccc(Cl)c4)C(=O)[C@@]3(C)[C@H]2C1=O	72.7% [at 12.3 µM] (active)
C[C@@H]1CN([C@H](C)CO)C(=O)c2cc(NS(=O)(=O)c3ccccc3)ccc2O[C@H]1CN(C)C(=O)Nc1ccc2c(c1)OCO2	-19.2%
CO[C@H]1CN(C)C(=O)c2ccc(NS(C)(=O)=O)cc2OC[C@@H](C)N(C(=O)c2ccc3c(c2)OCO3)C[C@@H]1C	3.98%
Cn1c(CNC(=O)c2ccco2)nnc1SCC(=O)N1CCN(c2ccccc2)CC1	-10.4% [at 12.3 µM]
C[C@@H]1CN([C@H](C)CO)C(=O)c2cccc(NC(=O)Nc3cccc4ccccc34)c2O[C@@H]1CN(C)Cc1ccccc1	-16.3%
CNC[C@@H]1Oc2c(NC(=O)C3CCOCC3)cccc2C(=O)N([C@@H](C)CO)C[C@H]1C	-14.2%
C[C@H](CO)N1C[C@H](C)[C@@H](CN(C)Cc2ccncc2)Oc2ccc(NC(=O)Nc3ccccc3)cc2C1=O	4.38%
C[C@H](CO)N1C[C@H](C)[C@@H](CN(C)S(=O)(=O)c2cccs2)OCCCC[C@H](C)Oc2ccc(NS(=O)(=O)c3ccccc3)cc2C1=O	-0.163%
NC(=O)c1sc2nc3c(c(-c4ccccc4)c2c1N)CCC3	103% [at 12.3 µM] (active)
COc1ccccc1C(=O)NC(CCSC)C(=O)N1CCN(C/C=C/c2ccccc2)CC1 (configuration not stated)	75.2% [at 12.3 µM] (active)
Cc1n[nH]c(=O)c2c1nnn2Cc1ccc(F)cc1	-10.3% [at 12.3 µM]
O=S(=O)(NCc1ccccc1)c1ccc(S(=O)(=O)N2CCCC2)cc1	-8.09% [at 12.3 µM]

Compound	inhibition
S=C(NCc1ccc(Cl)cc1)NC12CC3CC(CC(C3)C1)C2	103% [at 12.3 µM] (active)
CS(=O)(=O)N(CC(=O)NC1CCCC1)Cc1ccc(F)cc1	12.4% [at 12.3 µM]
CCCNC(=O)N1C[C@@H](O)COC[C@@H]2O[C@H](CC(=O)N3CCN(C)CC3)CC[C@H]21	-4.93%
C[C@H](CO)N1C[C@H](C)[C@@H](CN(C)CC2CCOCC2)Oc2ncc(C#Cc3ccc(F)cc3)cc2C1=O	7.54%
C[C@@H](CN1C2=NC[C@@H](Cc3ccccc3)N2C[C@H]1Cc1ccc(O)cc1)NC(=O)CCC1CCCCC1	-12.9% [at 12.3 µM]
COc1cccc(S(=O)(=O)Nc2ccc3c(c2)C(=O)N(C)C[C@@H](OC)[C@@H](C)CN[C@@H](C)CO3)c1	3.22%
CC1CCN(C(=O)c2ncn3c2C(=O)N[C@@H](C)C3)CC1	131% [at 12.3 µM] (active)
Cc1ccc(OCC(=O)N2CCN(C(=O)c3cccnc3)CC2)cc1	-3.51% [at 12.3 µM]
CN(CC(=O)NCc1cccnc1)S(=O)(=O)c1cc(Cl)ccc1Cl	2.11% [at 12.3 µM]
Cc1ccc(-c2noc(CSc3nnc(-c4cccs4)n3C)n2)cc1	19.8% [at 12.3 µM]
Cc1ccc(CN2CC(C(=O)N3CCN(S(=O)(=O)c4ccccc4)CC3)CC2=O)cc1 (configuration not stated)	64.5% [at 12.3 µM] (active)
O=C(C[C@H]1C[C@H]2c3cc(NC(=O)Nc4ccc(C(F)(F)F)cc4)ccc3O[C@H]2[C@@H](CO)O1)NCCc1ccccc1	6.45%
CNC[C@@H]1Oc2c(NC(=O)Nc3ccc(OC)cc3)cccc2C(=O)N([C@@H](C)CO)C[C@@H]1C	5.18%
C[C@H]1CCCCO[C@H](CN(C)C(=O)Nc2ccc3c(c2)OCO3)[C@@H](C)CN([C@@H](C)CO)C(=O)c2cc(NC(=O)Nc3ccccc3)ccc2O1	-15.3%
O=C(N/N=C\c1cc2c(cc1Cl)OCO2)c1ccc(Br)s1	-61.6% [at 12.3 µM]
C[C@@H]1CCCCO[C@@H](CN(C)Cc2ccncc2)[C@H](C)CN([C@@H](C)CO)C(=O)c2cc(NS(=O)(=O)c3ccccc3)ccc2O1	18.8%
Cc1ccc(S(=O)(=O)N[C@H]2CC[C@@H](CC(=O)NCc3ccc(Cl)c(Cl)c3)O[C@H]2CO)cc1	16.7%
CCCCC1(C(=O)OCC)NC(c2ccc(O)cc2)C2C(=O)N(c3ccccc3)C(=O)C21 (configuration not stated)	2.85% [at 12.3 µM]
C[C@H](CO)N1C[C@H](C)[C@@H](CN(C)Cc2ccc(Oc3ccccc3)cc2)Oc2ccc(NS(=O)(=O)c3ccc(F)cc3)cc2CC1=O	6.63%
CC(C)CC#Cc1ccc2c(c1)O[C@H](CN(C)Cc1ccncc1)[C@H](C)CN([C@H](C)CO)S2(=O)=O	12.7%
O=C(Nc1ccc(N2CCN(C(=O)c3ccccc3)CC2)c(Cl)c1)c1ncn[nH]1	5.87% [at 12.3 µM]
